DRD3 antagonist = blocks the human D3 dopamine receptor | P35462 | D3R cells, DiscoveRx beta-arrestin luminescence, antagonist mode; active compounds read low | max response, negative = inhibition, % | 360,000 compounds, 2.5% hits | AID 652054; in the data active means max response below about -50%; inconclusive means no clear call, values can overlap the other calls; further: on the % scale 0 is the no-effect control and ±100 the full control effect
Target sequence (P35462 whole entry, looked up): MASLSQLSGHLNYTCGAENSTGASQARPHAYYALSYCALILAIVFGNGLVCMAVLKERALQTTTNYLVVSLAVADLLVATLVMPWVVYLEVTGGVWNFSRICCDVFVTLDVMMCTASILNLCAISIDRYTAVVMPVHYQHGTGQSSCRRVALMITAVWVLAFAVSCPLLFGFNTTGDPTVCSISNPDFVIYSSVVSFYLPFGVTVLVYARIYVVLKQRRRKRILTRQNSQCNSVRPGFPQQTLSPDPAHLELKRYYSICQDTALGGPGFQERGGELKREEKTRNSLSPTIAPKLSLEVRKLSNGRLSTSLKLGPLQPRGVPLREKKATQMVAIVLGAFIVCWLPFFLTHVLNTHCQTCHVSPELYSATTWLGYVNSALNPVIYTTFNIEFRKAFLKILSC
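Cells plated overnight at 1500 cells/well, then exposed to library compounds with dopamine controls for 90 minutes at 37 degrees C. DiscoveRx reagent added for 30–60 minutes at room temperature; luminescence read, quantitative HTS format.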
D1 ag = agonists of human D1 dopamine receptor | P21728 | HEK293 T-REx D1 cells, calcium flux, agonist mode | activation, % at 2 µM | 360,000 compounds, 1% hits | AID 504660; in the data active means activation above about 30%; further: 0% is about no effect
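Tetracycline-induced HEK293 TREx D1 cells, force-coupled to calcium signalling, were dye-loaded with a no-wash calcium kit. Compound was pin-added after a 10 s baseline. Fluorescence was read kinetically at 1 cycle/s for 180 s, with calcium rises flagged as agonism.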
DRD3 agonist = D3 dopamine receptor (human) agonism | P35462 | D3R DiscoveRx beta-arrestin cells, luminescence, 90 min | max activation, % | 410,000 compounds, 0.58% hits | AID 652048; in the data active means max activation above about 30%; further: 0% is about no effect
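Agonist mode: compounds and dopamine controls were applied to plated cells for 90 min at 37 degrees C after an overnight attachment at 1500 cells/well. Luminescent read-out followed 30 - 60 minutes at room temperature with DiscoveRx detection reagent.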
D1 antagonist = antagonists of human D1 dopamine receptor; activity change, negative = inhibition, % at 10 µM; 360,000 compounds, 3.2% hits; AID 504652; HEK293 TREx D1 cells, calcium flux, dopamine EC80; active compounds read low; in the data active means activity change below about -30%; further: on the % scale 0 is the no-effect control and ±100 the full control effect
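Antagonism measured as reduced calcium response to an EC80 dopamine addition following 180 s compound pre-read; cells were inducible HEK293 Trex D1 plated overnight at 30 C, read kinetically at 1 cycle/sec.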
D1 potentiator = potentiators of human D1 dopamine receptor; P21728; HEK293 TREx D1 cells, calcium flux, dopamine EC20 potentiation; potentiation, % at 10 µM; 360,000 compounds, 0.036% hits; in the data active means potentiation above about 30%; further: 0% is about no effect
An asterisk follows results filed as active; u = inconclusive; x = no result shown; ! = not active in a repeat. Hits are enriched below; roughly 6% of the tested compounds scored in any of these assays.

SMILES	DRD3 antagonist	D1 ag	DRD3 agonist	D1 antagonist	D1 potentiator
CN(Cc1ccco1)c1ncnc2ccc(-c3ccoc3)cc12	x	-2.0	x	4.9	2.7
CCc1nc(SCC(=O)Nc2ccccc2C(=O)OC)n[nH]1	0.8	-0.5	-7.7	-5.8	3.6
Fc1ccccc1COc1ccc(Br)cc1CNCC1CCCO1 (configuration not stated)	-14.6	11.8	-10.9	-50.2*	-12.2
CCCCCCCCCCCCN1[C@@H](CC(=O)O)c2cc(C(F)(F)F)ccc2S1(=O)=O	1.8	x	36.7*	x	x
CC1=C(c2ccc(C)cc2)S(=O)(=O)N(CC(=O)O)C1=O	6.3	6.2	8.9	-0.6	4.3
CCOc1ccc(NC(=O)C(C)n2c(=O)cc(C)c3c(C)nn(-c4ccccc4)c32)cc1 (configuration not stated)	x	0.4	1.3	11.0	-3.0
CCCNC(=O)c1ccc2c(=O)c(O)c(-c3ccc(C)cc3)[nH]c2c1	-8.7	6.2	14.6	-92.6*	-9.4
COc1cccc(NC(=O)N2CCCc3ccccc32)c1	1.8	1.1	-7.2	-15.5	-1.3
CCc1ccc(CNC(=O)C2CCCN(c3nn4cc(-c5ccc(F)cc5)nc4s3)C2)cc1 (configuration not stated)	x	-0.3	-9.0	6.7	-1.4
CC1CCc2[nH]nc(C(=O)O)c2C1 (configuration not stated)	12.6	0.7	1.0	-47.1*	-8.8
CCN(c1cccc(C)c1)S(=O)(=O)c1ccc2c(c1)CCN2C(C)=O	7.6	7.0	0.6	-10.0	-5.7
COc1ccc(/C=C2\CCCC3C2=NN(C(=O)c2ccco2)C3c2ccc(OC)c(OC)c2)cc1OC (configuration not stated)	47.5	4.4	14.5	9.0	-7.6
COc1ccc2nc3sc(C(=O)N4CCN(c5ccccc5)CC4)cc3cc2c1	x	0.8	0.3	-59.1*	-1.3
CCOc1ccc(NC(=O)/C=C\C(=O)N(c2ccc(C(C)C)cc2)C(C(=O)NCc2ccco2)c2ccc(F)cc2)cc1 (configuration not stated)	x	-1.5	2.3	16.2	-3.3
COc1ccc2c(c1)OC[C@H]1[C@H]2N2C(=O)c3cc(Cl)ccc3NC(=O)[C@@]2(C)[C@H]1c1ccccc1	u	10.1	-12.3	-5.5	0.8
CC(=O)N1CCCC(C)(C(=O)Nc2ccc3nc(C)ccc3c2)C1 (configuration not stated)	-52.2*	x	3.8	x	x
Cc1ccc(-n2c(SCC(=O)OC(C)C)nnc2-c2ccncc2)cc1	u	38.1*	1.5	7.9	3.8
O=C(CSc1nc2ccccc2n1Cc1cccc(C(F)(F)F)c1)NCc1ccccc1	x	27.7	-4.2	-1.8	-0.2
Fc1ccccc1N1CCN(Cc2nc(-c3ccccc3)no2)CC1	u	0.3	-10.3	-19.0	5.8
COCC(=O)Nc1ccc(N2CCCC2)c(S(=O)(=O)Nc2ccccc2OC)c1	-16.5	-0.6	-5.2	-31.2*	9.3
CCN(CC)S(=O)(=O)c1ccc(OC)c(NC(=O)c2ccc([N+](=O)[O-])cc2)c1	-16.9	-2.4	-6.0	-15.1	-9.1
Cc1cc(=O)[nH]c2nnc(SCC(N)=O)n12	x	-2.2	-8.4	x	1.6
COc1cc(OC)c(NS(=O)(=O)c2ccc3c(c2)CCCN3C(C)=O)cc1Cl	x	11.5	0.3	-22.2	-5.8
Cc1cccc(OC(=O)CSc2nnc(-c3ccc4c(c3)OCO4)o2)c1C	x	0.9	4.7	4.3	-0.6
COc1ccc(CNC(=O)c2cc3sccc3n2C)cc1	x	-0.1	-2.7	-51.5*	-1.3
SMILES	DRD3 antagonist	D1 ag	DRD3 agonist	D1 antagonist	D1 potentiator
O=S(=O)(c1ccc2nc(Nc3ccc(Br)cc3F)ccc2c1)N1CCCCC1	x	2.1	0.1	-10.6	-6.3
COc1ccc(CN(Cc2ccco2)c2cnc(S(C)(=O)=O)nc2C(=O)Nc2ccc(F)cc2)cc1	x	2.6	6.5	1.7	1.8
COc1ccc(CCNC(=O)C(CC(C)C)N2Cc3ccccc3C2=O)c(OC)c1OC (configuration not stated)	x	-0.5	-3.9	-6.2	-3.2
COC(=O)c1ccc(C(=O)OC)c(NC(=O)COC(=O)CCOc2ccc(C)cc2)c1	-62.3*	1.8	2.2	0.5	0.1
Cc1ccc(C(=O)c2coc3ccc(O)c(Cl)c23)cc1	4.6	1.8	-5.5	-1.2	0.1
Cc1ccc(NC(=O)CN2CC(C)SC2=NC2CCCCC2)cc1 (configuration not stated)	-95.5*!	7.1	-16.4	5.9	-1.2
COc1ccc(-c2coc3c(C(=O)NCC4CC4)cccc23)c(C)c1	276.1	x	56.0*	x	x
CC(=O)Nc1cccc(OCC(O)Cn2c(C)nc3ccccc32)c1 (configuration not stated)	-11.6	-0.2	22.5	-69.1*	-4.1
CC(C)NS(=O)(=O)c1ccc(N2C(=O)c3ccccc3C2=O)cc1	13.4	12.0	-27.6	-32.9*	-1.4
COc1ccc(C(=O)NCc2ccncc2)cc1S(=O)(=O)N1CCOCC1	9.8	3.6	-9.5	-48.5*	x
Cc1ccc(OCCC(=O)OCC(=O)NCCNC(=O)COC(=O)CCOc2ccc(C)cc2)cc1	-60.9*	x	2.9	x	x
CCOc1ccc(NC(=O)c2ccc(CN3CCc4ccccc4C3)cc2)cc1	u	2.0	-21.5	11.4	-1.9
Cc1[nH]nc(SCC(=O)NCc2ccc(F)cc2)c1[N+](=O)[O-]	-3.8	-0.8	4.0	-39.8*	-6.2
Cc1nn(C)c(C)c1/C=N/NC(=O)C(C)(C)Oc1ccc(Cl)cc1	-11.7	-0.4	-10.8	-38.4*	3.4
O=C(NCCN1CCN(c2ccccc2F)CC1)C1CCCN(S(=O)(=O)c2cnc[nH]2)C1 (configuration not stated)	-55.9*	5.1	26.6	-45.3*	x
CCOC(=O)c1ccccc1NC(=O)CN1CCCN(Cc2cccc(Cl)c2)S1(=O)=O	x	7.7	5.6	-1.5	-1.6
CC[N+](C)(C)CC/C=C1/c2ccccc2Sc2ccc(Cl)cc21	-8.1	0.4	-9.9	-16.9	-3.0
CCCCCCCCCCCC(=O)NC(C(=O)O)C(O)c1ccccc1 (configuration not stated)	-3.4	374.3*	5.9	-2.8	17.1
CN(C)c1ccc(C=C2SC(=S)NC2=O)cc1	-10.1	x	-4.3	x	x
Oc1ccc(C[C@@H]2CNCCN2CCC23CC4CC(CC(C4)C2)C3)cc1	10.1	95.5*	-0.9	33.7	2.5
CSc1ccc(-c2nc3cccc(C)n3c2Nc2ccc3c(c2)OCO3)cc1	x	-1.5	-4.4	-2.3	2.3

Bioassay records deposited in PubChem BioAssay by National Center for Advancing Translational Sciences (NCATS).
